From PubChem BioAssay (EPA / NIEHS)
The source made the active and inactive calls. Rule for the calls: active = hit-call score of the fitted dose curve at least 0.9, where 1 is the maximum; inactive = score below 0.9.

Tests used:
[1] = read-out: Cytochrome P450 (CYP1A1), CYP1A1 (gene 1543); assay: LTEA_HepaRG_CYP1A1: Life Technologies and Expression Analysis (LTEA) Assay for Cytochrome P450 (CYP1A1) using HepaRG (AID 2283454); details: mRNA level, 48 h; actives raise or lower the signal
Summary of the method: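 Differentiated human HepaRG cells, after 48 h plating, exposed in duplicate for 48 h in serum-free induction medium to 8 half-log concentrations up to 100 uM in 0.5% DMSO. CYP1A1 mRNA by qRT-PCR, normalized to ACTB/GAPDH/POLR2A; bidirectional fit versus DMSO.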

[2] = read-out: CFLAR gene, CFLAR (gene 8837); assay: LTEA_HepaRG_CFLAR: Life Technologies and Expression Analysis (LTEA) Assay for CFLAR gene using HepaRG (AID 2283455); details: mRNA level, 48 h; actives raise or lower the signal
Summary of the method: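 HepaRG cells were plated for 48 h, switched to serum-free induction medium, then exposed in duplicate for 48 h to 8 concentrations (top 100 uM, half-log steps, 0.5% DMSO). CFLAR mRNA was measured by qRT-PCR, normalized to ACTB, GAPDH and POLR2A.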

[3] = read-out: Forkhead box O1 (FOXO1), FOXO1 (gene 2308); assay: LTEA_HepaRG_FOXO1: Life Technologies and Expression Analysis (LTEA) Assay for Forkhead box O1 (FOXO1) using HepaRG (AID 2283456); details: mRNA level, 48 h; actives raise or lower the signal
Summary of the method: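 Differentiated human HepaRG cells in serum-free induction medium were exposed in duplicate for 48 h to eight half-log concentrations (top 100 uM, 0.5% DMSO). FOXO1 mRNA was measured by TaqMan qRT-PCR, normalised to ACTB, GAPDH and POLR2A, and fitted bidirectionally against DMSO.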

[4] = read-out: growth arrest and DNA damage 45 (GADD45A), GADD45A (gene 1647); assay: LTEA_HepaRG_GADD45A: Life Technologies and Expression Analysis (LTEA) Assay for growth arrest and DNA damage 45 (GADD45A) using HepaRG (AID 2283458); details: mRNA level, 48 h; actives raise or lower the signal
Summary of the method: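 Human HepaRG liver cells are treated in duplicate for 48 h with chemicals in 0.5% DMSO, highest concentration 100 uM. Expression is read by qRT-PCR and analyzed in both directions against vehicle.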

[5] = read-out: ABC Transporter (ABCB1), ABCB1 (gene 5243); assay: LTEA_HepaRG_ABCB1: Life Technologies and Expression Analysis (LTEA) Assay for ABC Transporter (ABCB1) using HepaRG (AID 2283460); details: mRNA level, 48 h; actives raise or lower the signal
Summary of the method: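 Differentiated human HepaRG cells, plated 48 h then switched to serum-free induction medium, were exposed in duplicate to eight half-log concentrations up to 100 uM in 0.5% DMSO for 48 h. ABCB1 mRNA was measured by TaqMan qRT-PCR, normalized to ACTB/GAPDH/POLR2A.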

[6] = read-out: growth arrest and DNA damage 45 (GADD45B), GADD45B (gene 4616); assay: LTEA_HepaRG_GADD45B: Life Technologies and Expression Analysis (LTEA) Assay for growth arrest and DNA damage 45 (GADD45B) using HepaRG (AID 2283461); details: mRNA level, 48 h; actives raise or lower the signal
Summary of the method: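 Differentiated human HepaRG cells in serum-free induction medium exposed 48 h in duplicate to eight concentrations, top 100 uM, half-log steps, 0.5% DMSO. GADD45B mRNA by TaqMan qRT-PCR, normalized to ACTB, GAPDH, POLR2A; bidirectional fit versus DMSO.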

[7] = read-out: ABC Transporter (ABCC3), ABCC3 (gene 8714); assay: LTEA_HepaRG_ABCC3: Life Technologies and Expression Analysis (LTEA) Assay for ABC Transporter (ABCC3) using HepaRG (AID 2283462); details: mRNA level, 48 h; actives raise or lower the signal
Summary of the method: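 Differentiated human HepaRG cells exposed 48 h in serum-free induction medium, 0.5% DMSO vehicle, 8-point half-log series to 100 uM in duplicate. ABCC3 mRNA by qRT-PCR, normalised to ACTB, GAPDH, POLR2A; bidirectional fit vs DMSO.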

[8] = read-out: ABC Transporter (ABCB11), ABCB11 (gene 8647); assay: LTEA_HepaRG_ABCB11: Life Technologies and Expression Analysis (LTEA) Assay for ABC Transporter (ABCB11) using HepaRG (AID 2283463); details: mRNA level, 48 h; actives raise or lower the signal
Summary of the method: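 Differentiated human HepaRG cells were exposed for 48 h in serum-free induction medium to eight half-log concentrations up to 100 uM in 0.5% DMSO. ABCB11 mRNA was quantified by qRT-PCR, normalized to ACTB, GAPDH and POLR2A, and fitted bidirectionally versus DMSO.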

[9] = read-out: ABC Transporter (ABCC2), ABCC2 (gene 1244); assay: LTEA_HepaRG_ABCC2: Life Technologies and Expression Analysis (LTEA) Assay for ABC Transporter (ABCC2) using HepaRG (AID 2283464); details: mRNA level, 48 h; actives raise or lower the signal
Summary of the method: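 Differentiated HepaRG cells in serum-free induction medium exposed 48 h to eight half-log concentrations up to 100 uM, 0.5% DMSO, in duplicate. ABCC2 mRNA measured by qRT-PCR (TaqMan, Fluidigm), normalized to ACTB, GAPDH and POLR2A. Fitted in both directions against DMSO.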

[10] = read-out: Broad substrate specificity ATP-binding cassette transporter ABCG2 (Homo sapiens) (UniProt Q9UNQ0); assay: LTEA_HepaRG_ABCG2: Life Technologies and Expression Analysis (LTEA) Assay for ABC Transporter (ABCG2) using HepaRG (AID 2283465); details: mRNA level, 48 h; actives raise or lower the signal
Summary of the method: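 Differentiated HepaRG cells in serum-free induction medium were exposed for 48 h, in duplicate, to eight half-log concentrations up to 100 uM in 0.5% DMSO. ABCG2 mRNA was measured by TaqMan qRT-PCR, normalized to ACTB, GAPDH and POLR2A, and fitted bidirectionally versus DMSO.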

[11] = read-out: ATP-citrate lyase (ACLY), ACLY (gene 47); assay: LTEA_HepaRG_ACLY: Life Technologies and Expression Analysis (LTEA) Assay for ATP-citrate lyase (ACLY) using HepaRG (AID 2283466); details: mRNA level, 48 h; actives raise or lower the signal
Summary of the method: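 Differentiated human HepaRG cells in serum-free induction medium exposed 48 h, in duplicate, to eight half-log concentrations from 100 uM top in 0.5% DMSO; ACLY mRNA measured by qRT-PCR, normalized to ACTB, GAPDH, POLR2A, fitted bidirectionally versus DMSO.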

[12] = read-out: Peroxisomal acyl-coenzyme A oxidase 1 (ACOX1) gene, ACOX1 (gene 51); assay: LTEA_HepaRG_ACOX1: Life Technologies and Expression Analysis (LTEA) Assay for Peroxisomal acyl-coenzyme A oxidase 1 (ACOX1) gene using HepaRG (AID 2283467); details: mRNA level, 48 h; actives raise or lower the signal
Summary of the method: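 Differentiated human HepaRG cells were exposed in duplicate for 48 h in serum-free induction medium to eight half-log concentrations up to 100 uM in 0.5% DMSO. ACOX1 mRNA was then quantified by TaqMan qRT-PCR, normalized to ACTB, GAPDH and POLR2A.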

[13] = read-out: Alkaline Phosphatase, Placental (ALPP) gene, ALPP (gene 250); assay: LTEA_HepaRG_ALPP: Life Technologies and Expression Analysis (LTEA) Assay for Alkaline Phosphatase, Placental (ALPP) gene using HepaRG (AID 2283468); details: mRNA level, 48 h; actives raise or lower the signal
Summary of the method: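 HepaRG cells plated 48 h, then exposed in duplicate for 48 h in serum-free induction medium to 8-point half-log series from 100 uM in 0.5% DMSO. ALPP mRNA by TaqMan qRT-PCR, normalized to ACTB/GAPDH/POLR2A; bidirectional fit versus DMSO.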

[14] = read-out: Bcl-2 (BAD) gene, BAD (gene 572); assay: LTEA_HepaRG_BAD: Life Technologies and Expression Analysis (LTEA) Assay for Bcl-2 (BAD) gene using HepaRG (AID 2283469); details: mRNA level, 48 h; actives raise or lower the signal
Summary of the method: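 Differentiated human HepaRG cells in serum-free induction medium were exposed in duplicate for 48 h to eight concentrations (top 100 uM, half-log steps, 0.5% DMSO). BAD mRNA was quantified by qRT-PCR normalised to ACTB, GAPDH and POLR2A, with bidirectional fitting versus DMSO.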

[15] = read-out: Bcl-2 (BAX) gene, BAX (gene 581); assay: LTEA_HepaRG_BAX: Life Technologies and Expression Analysis (LTEA) Assay for Bcl-2 (BAX) gene using HepaRG (AID 2283470); details: mRNA level, 48 h; actives raise or lower the signal
Summary of the method: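 Concentration-response endpoint fitted in both directions relative to 0.5% DMSO vehicle. Human HepaRG cultures receive test chemicals for 48 h at up to 100 uM; BAX mRNA is quantified by qRT-PCR against housekeeping genes.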

[16] = read-out: adenosine kinase (ADK) gene, ADK (gene 132); assay: LTEA_HepaRG_ADK: Life Technologies and Expression Analysis (LTEA) Assay for adenosine kinase (ADK) gene using HepaRG (AID 2283471); details: mRNA level, 48 h; actives raise or lower the signal
Summary of the method: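 ADK expression quantified by qRT-PCR, normalised to three housekeeping genes, after 48 h exposure of HepaRG cells to eight concentrations (top 100 uM, half-log steps, duplicate, 0.5% DMSO). Up- or down-regulation fitted relative to vehicle.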

[17] = read-out: Alpha-fetoprotein (AFP) gene, AFP (gene 174); assay: LTEA_HepaRG_AFP: Life Technologies and Expression Analysis (LTEA) Assay for Alpha-fetoprotein (AFP) gene using HepaRG (AID 2283472); details: mRNA level, 48 h; actives raise or lower the signal
Summary of the method: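 After a 48 h plating period, cells are moved to serum-free induction medium and dosed in duplicate (100 uM maximum, half-log dilutions, 0.5% DMSO) for another 48 h. Total RNA goes to TaqMan qRT-PCR; AFP signal is housekeeping-normalized.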

[18] = read-out: BCL2L11 (gene 10018); assay: LTEA_HepaRG_BCL2L11: Life Technologies and Expression Analysis (LTEA) Assay for Bcl-2 (BCL2L11) gene using HepaRG (AID 2283473); details: mRNA level, 48 h; actives raise or lower the signal
Summary of the method: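 Differentiated human HepaRG cells were exposed 48 h in serum-free induction medium to eight half-log concentrations up to 100 uM in 0.5% DMSO, in duplicate. BCL2L11 mRNA was quantified by TaqMan qRT-PCR, normalized to ACTB, GAPDH and POLR2A; induction or repression fitted versus DMSO.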

[19] = CEETOX_H295R_TESTO: CeeTox H295R High-throughput Steroidogenesis Assay for Testosterone (TESTO) (AID 2283457); details: actives raise or lower the signal
Summary of the method: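 H295R adrenal cells, passage ≤10, exposed to chemicals for 48 h. Testosterone in medium measured by MTBE extraction and HPLC-MS/MS against a 7-point standard curve. Bidirectional fit versus DMSO; MTT viability checked in the same wells.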

Measured: AC50

Broad substrate specificity ATP-binding cassette transporter ABCG2 (Homo sapiens), sequence (Q9UNQ0 whole entry, looked up): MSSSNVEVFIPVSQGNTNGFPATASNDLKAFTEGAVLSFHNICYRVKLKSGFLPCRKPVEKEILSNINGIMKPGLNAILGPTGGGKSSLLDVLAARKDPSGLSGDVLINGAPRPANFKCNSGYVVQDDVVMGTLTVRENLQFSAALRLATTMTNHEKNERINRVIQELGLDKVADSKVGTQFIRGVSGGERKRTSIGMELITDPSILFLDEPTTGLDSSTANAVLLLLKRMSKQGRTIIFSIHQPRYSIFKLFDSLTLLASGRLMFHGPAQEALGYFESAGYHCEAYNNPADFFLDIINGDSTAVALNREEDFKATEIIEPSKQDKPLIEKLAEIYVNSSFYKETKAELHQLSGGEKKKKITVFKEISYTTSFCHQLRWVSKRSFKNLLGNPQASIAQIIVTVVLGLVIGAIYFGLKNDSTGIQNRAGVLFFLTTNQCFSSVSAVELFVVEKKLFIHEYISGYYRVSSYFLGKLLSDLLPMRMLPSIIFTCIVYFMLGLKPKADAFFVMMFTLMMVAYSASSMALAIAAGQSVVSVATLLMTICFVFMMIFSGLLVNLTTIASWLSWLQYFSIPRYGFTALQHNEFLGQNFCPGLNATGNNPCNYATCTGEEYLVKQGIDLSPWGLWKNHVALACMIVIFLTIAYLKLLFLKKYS

CCCCC(CC)COC(=O)c1ccccc1C(=O)OCC(CC)CCCC (configuration not stated)
active: [1] 34.4 µM
not listed: [19]
inactive: all other assays above

CCCCNC(=O)n1c(NC(=O)OC)nc2ccccc21
active: [1] 26.1 µM
not listed: [3] | [11]
inactive: all other assays above

COC(=O)c1ccccc1C(=O)OC
not listed: [11] | [19]
inactive: all other assays above
